Among all 51,000 compounds or so, about 600 (1.2%) were called active. Not shown: some 2% with an inconclusive outcome. The entries come from a sample that favours actives as a whole. A number with no mark means an inactive call. Cut-off read from the data, not from the text of the source: active = potency below about 11 µM; inconclusive = mostly about 12 µM to 25 µM; inactive = weaker than that;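 the screen sought inhibitors and activators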.
Potency is the fitted concentration of half-maximal effect.

This assay concerns pyruvate kinase (Bacillus stearothermophilus). Description: Pyruvate Kinase. The settings on record: purified pyruvate kinase, luminescence ATP production; ribose 5-phosphate activator present at AC10. On the procedure: Pyruvate kinase (partially purified from Bacillus stearothermophilus) was assayed for its ability to generate ATP from ADP using phosphoenolpyruvate (PEP) as a substrate. ATP generation was detected in a coupled reaction by luciferase-mediated luminescence, an ATP-dependent process. Pyruvate kinase substrates, PEP and ADP, were present in the assay at Km and […]-fold below Km respectively. The enzyme was assayed at an intermediate level of activity to screen for inhibitors and activators. In addition, ribose 5 phosphate, a positive modulator of pyruvate kinase, was included in the assay at AC10 in order to identify possible potentiators.
NCGC Assay Protocol Summary:
Three uL of substrate mix (final concentration, 50 mM imidazole pH 7.2, 50 mM KCl, 7 mM MgCl2, 2 mM PEP, 0.1 mM ADP, 0.7 nM ribose 5 phosphate, 0.01% Tween 20, 0.05% BSA) was dispensed into 1536 well plates. 23 nL of compound were delivered by a pin tool and 1 uL of enzyme mix (final concentration, 10 nM pyruvate kinase, 50 mM imidazole pH 7.2, 0.05% BSA) was added. After centrifugation at 1000 rpm for less than a minute, plates were incubated at room temperature for 2 hours. Three uL of detection and kinase stop mix (PKLight, Cambrex) was added, the plates centrifuged, and luminescence read by a ViewLux (Perkin Elmer) at 5 second exposure/plate. Data were normalized to the controls for AC100 stimulation (5 uM ribose 5 phosphate) and to AC100 inhibition (110 uM luteolin).
`CCC(=O)Nc1ccc(C(=O)Nc2ccc3c(c2)C(=O)N(CC2CCCO2)C3=O)cc1` (stereo not drawn): the Potency is greater than 57 µM.
For `COc1ccc2nc(NC(=O)c3ccc(Br)s3)sc2c1`, the Potency was greater than 11.4 µM.
Regarding `CCOC(=O)c1cc(-c2nnc(-c3cc(OC)c(OC)c(OC)c3)o2)c(C)nc1C`, the Potency is greater than 57 µM.
On to `Cc1cc(C(F)(F)F)c(C#N)c(SCC(=O)NC2CC2)n1`, for which the Potency was greater than 25.6 µM.
`COC(=O)c1ccc(Oc2nc(NC(C)C)nc(SC)n2)cc1`: the Potency was greater than 57 µM.
With `CCOC(=O)C1CCN(c2ncnc3c2oc2ccc(Br)cc23)CC1` the figure was 10.6 µM (active); with `c1coc(-c2nc3nc4ccccc4n3nc2-c2ccco2)c1`, greater than 57 µM.
Regarding `Cc1cc(C)c2c(c1)cc(C)c1nnc(SCC(=O)Nc3cc(C)on3)n12`, the Potency is greater than 57 µM.
Turning to `COCCCNC(=O)CSc1nc2ccc(N3CCOCC3)cc2c(=O)n1CCc1ccccc1`, the Potency is greater than 57 µM.
For `O=C(Oc1ccc(-c2nc(-c3ccccn3)no2)cc1)c1ccccc1`, the Potency is 6.85 µM (active).
With `Cc1c(C(=O)CN2CCOCC2)[nH]c2ccccc12` the figure was greater than 57 µM.
For the molecule `CCCn1c(C(O)c2cc(OC)ccc2OC)nc2ccccc21` (stereo not drawn), the Potency was greater than 57 µM.
Turning to `OCCCN1c2ccccc2Nc2nnc(-c3ccccc3)cc21`, the Potency was 6.08 µM (active).
As for `CCCCC(=O)N(c1ccc(OC)cc1)C1C=CS(=O)(=O)C1` (stereo not drawn), the Potency was greater than 57 µM.
Regarding `CCCC(=O)Nc1cccc(-c2cn3ccsc3n2)c1`, the Potency is 49.6 µM.
In the case of `CCOC(=O)c1sc2nc(CSCC(=O)OCc3ccc(C(=O)OC)o3)[nH]c(=O)c2c1C`, the Potency is greater than 57 µM.
With `O=C(OC1CCOC1=O)c1ccc(-c2nc3ccccc3s2)s1` (stereo not drawn), the Potency is 4.84 µM (active).
In the case of `Cc1ccc(-c2c3c(=O)n(C)c(=O)n(C)c3cn2-c2ccccc2O)cc1`, the Potency was greater than 57 µM.
For the molecule `COC(=O)c1ccc2c(c1)S(=O)(=O)NC(=NCCCN1CCOCC1)S2`, the Potency is greater than 57 µM.
Take `CCc1nnc(NC(=O)CSc2nnc(-c3ccncc3)n2Cc2ccccc2)s1`: the Potency was greater than 57 µM.
With `COC(=O)CCSc1nccn1Cc1ccccc1` the figure was greater than 57 µM; with `CCn1c(=N)n(CC(=O)c2cccc(OC)c2)c2ccccc21`, 38.1 µM.
With `NC(=O)COc1ccc2c3c(c(=O)oc2c1)CCCCC3` the figure was greater than 57 µM; with `Cc1ccc2nc(NCCCNC(=O)c3cnccn3)c(C#N)cc2c1`, greater than 57 µM; with `Cc1nc(NCc2ccccc2)c(C(N)=O)c2c1COC(C)(C)C2`, greater than 25.6 µM.
On to `CCC12CN3CC(CC)(CN(C1)C31C(=O)N(C)c3ccc(C)cc31)C2=O` (stereo not drawn), for which the Potency was greater than 57 µM.
With `O=C(Oc1ccccc1)c1ccc2nccnc2c1` the figure was greater than 57 µM; with `O=C(c1cccs1)N1CCC(c2nc3ccccc3s2)CC1`, greater than 57 µM.
With `Cn1nnnc1SCc1cc(=O)[nH]c2ccccc12` the figure was greater than 57 µM; with `Fc1ccc2[nH]c3c(N4CCN(Cc5ccc6c(c5)OCO6)CC4)ncnc3c2c1`, greater than 25.6 µM; with `O=C(CC1Nc2ccccc2NC1=O)Nc1ccccc1` (stereo not drawn), greater than 11.4 µM.
For `CNC(=O)C1CC(=O)N(Cc2ccc3c(c2)OCO3)C(=Nc2ccc(F)cc2)S1` (stereo not drawn), the Potency is greater than 57 µM.
In the case of `CCCc1nnc(NC(=O)c2cc(OC)cc(OC)c2)s1`, the Potency was greater than 57 µM.
As for `Cn1c(=O)n(CCc2ccccc2)c(=O)c2c1nc1n2CCCN1c1ccccc1`, the Potency was greater than 57 µM.
Turning to `CCCCN(C)C(=O)C1CCN(Cc2ccccn2)CC1`, the Potency is greater than 57 µM.
For `O=C(Nc1ccc(Oc2ccccc2)cc1)c1ccco1`, the Potency is 51.8 µM.
With `CC(C)(C)NC(=O)NC(=O)COC(=O)Cn1c(C(F)(F)F)nc2ccccc21` the figure was greater than 57 µM.
Regarding `C=CCN(CC=C)C(=O)CN1C(=O)c2ccccc2C1=O`, the Potency is greater than 57 µM.
`CC1Cn2c(nnc2-c2cccs2)S1` (stereo not drawn): the Potency is greater than 57 µM.
As for `CN1CCN(S(=O)(=O)c2ccc(NC(=O)c3ccco3)cc2)CC1`, the Potency is greater than 57 µM.
As for `O=C1CCC(C(=O)Nc2ccc(OC(F)F)cc2)N1` (stereo not drawn), the Potency was greater than 57 µM.
In the case of `CC(C(=O)N1CCOCC1)N1c2cccc3cccc(c23)S1(=O)=O` (stereo not drawn), the Potency was 1.8 µM (active).
As to `CCOC(=O)N1CCC(NC(=O)c2ccc3nc(N4CCOCC4)sc3c2)CC1`, the Potency is greater than 57 µM.
As for `CNC(=O)CSc1nnc(CCc2ccccc2)n1-c1ccccc1`, the Potency was greater than 57 µM.
In the case of `COc1ccc(CCN2C(=O)c3[nH]nc(-c4ccccc4O)c3C2c2ccc(C)cc2)cc1OC` (stereo not drawn), the Potency was greater than 57 µM.
The figure for `O=C(O)CSCc1nc2ccccc2s1` is greater than 57 µM; for `Cc1ccc2nc(-c3ccc(SCC(=O)Nc4cc(C)on4)nc3)[nH]c2c1` it is 2.74 µM (active).
With `O=C(C1CCCO1)N1CCC(c2nc3ccccc3[nH]2)CC1` (stereo not drawn), the Potency is greater than 57 µM.
With `COc1ccccc1CNCc1cccs1` the figure was greater than 57 µM; with `O=C(Nc1ccc(NC(=O)c2cccs2)cn1)c1ccco1`, 7.2 µM (active); with `CN1CCN(c2ccc(NC(=O)COc3ccc(Cl)cc3Cl)cc2)CC1`, greater than 57 µM.
As to `c1ccc(-n2ncc3c2ncn2c(C4CCCCC4)nnc32)cc1`, the Potency is greater than 57 µM.
As to `Cc1noc(C)c1C(=O)OCC(=O)/C=C1\N(C)c2ccccc2C1(C)C`, the Potency was greater than 57 µM.
As for `N#Cc1c2c(c(-c3ccccc3)[nH]c1=O)CCCC2`, the Potency was greater than 25.6 µM.
In the case of `Cc1nc(-c2ccc(NC(=O)c3cccs3)cc2)cs1`, the Potency was 2.04 µM (active).
Take `CCC(CC)C(=O)Nc1cc(C(=O)OC)cc(C(=O)OC)c1`: the Potency is greater than 57 µM.
Regarding `CCOc1nc(-c2ccc(OC)cc2)ccc1-c1noc(-c2cc(OC)c(OC)c(OC)c2)n1`, the Potency was greater than 57 µM.
As to `CCN(CC)CCCN1C(=O)C(=O)/C(=C(/O)c2c(C)nc3ccccn23)C1c1ccc(C)o1` (stereo not drawn), the Potency is greater than 57 µM.
On to `Cc1ccc2c(C(=O)CN3CCCC3)c(C)[nH]c2c1`, for which the Potency was greater than 11.4 µM.
Turning to `O=c1oc2cc(O)ccc2cc1-c1ccc(F)cc1`, the Potency is greater than 57 µM.
For the molecule `CN(C(=O)CSc1nnnn1-c1ccccc1)C1CCCCC1`, the Potency was greater than 57 µM.
On to `CC(C)n1c(SCC(=O)Nc2ccccc2N2CCCCC2)nc2c1c(=O)n(C)c(=O)n2C`, for which the Potency was greater than 57 µM.
The figure for `CC1CCN(C(=O)Cn2cc(C(=O)c3ccco3)c3ccccc32)CC1` is greater than 57 µM; for `CCCCNc1nc2ccccc2nc1NS(=O)(=O)c1cccs1` it is greater than 57 µM.
Regarding `CCCCOc1ccc(C(C)(O)CCN2CCOCC2)cc1` (stereo not drawn), the Potency is greater than 57 µM.
Consider `Fc1ccccc1OCCCCn1cncn1`, for which the Potency was greater than 57 µM.
As for `Cn1c(/C(C#N)=C2/CCCCCN2)nc2ccccc21`, the Potency is greater than 57 µM.
For `CN(C)CCCNc1c2c(c(C#N)c3nc4ccccc4n13)CCC2`, the Potency is greater than 57 µM.
For `CC(C)OC(=O)c1cc(NC(=O)C2C3CCC(O3)C2C(=O)O)cc(C(=O)OC(C)C)c1` (stereo not drawn), the Potency is 6.13 µM (active).
`O=S(=O)(/C=C/c1ccccc1)NCCc1ccccn1`: the Potency was greater than 57 µM.
Regarding `COc1ccccc1C(=O)Oc1ccc(N2C(=O)CCC2=O)cc1`, the Potency is greater than 57 µM.
With `Cc1cc(C)c2c(n1)nn1c(N3CCOCC3)cc(C)nc21` the figure was greater than 57 µM.
For the molecule `COc1ccc2oc(=O)c(C(=O)O)cc2c1`, the Potency is greater than 57 µM.
Take `COCCn1c(-c2ccc(OC)c(OC)c2)nc2ccccc21`: the Potency is greater than 57 µM.
`Cn1c(-c2ccco2)nc2cc3ccccc3cc21`: the Potency is 0.493 µM (active).
For the molecule `CCOc1cc(C(=O)Nc2ncccn2)cc(OCC)c1OCC`, the Potency is greater than 57 µM.
Regarding `CCCOc1ccc(CN(CCO)CCO)cc1C(=O)OC`, the Potency is greater than 57 µM.
The figure for `N#Cc1c2c(c(N3CCN(CCO)CC3)n3c1nc1ccccc13)CCCC2` is greater than 57 µM.
Turning to `FC(F)(F)c1nnc2sc(-c3ccco3)nn12`, the Potency was greater than 57 µM.
The figure for `COc1cccc(N2CC(C(=O)Nc3c(C)cccc3C)CC2=O)c1` (stereo not drawn) is greater than 57 µM; for `CCC(C)NC(=O)N[C@@H](CCSC)C(=O)O` (stereo partly drawn) it is greater than 57 µM.
With `CC1CCCN(C(=O)Cn2c(=O)oc3ccccc32)C1` (stereo not drawn), the Potency is greater than 57 µM.
As to `COc1ccc(-c2nc(-c3ccccc3)no2)c(OC)c1`, the Potency is 0.55 µM (active).
Regarding `CN(C)c1nc(N)nc(CSc2nnnn2-c2cccc3ccccc23)n1`, the Potency is 1.57 µM (active).
For `CC(NCCO)C(=O)C12CC3CC(CC(C3)C1)C2` (stereo not drawn), the Potency was greater than 57 µM.
Regarding `O=C(Nn1cc(C(=O)N2CCN(c3ccccc3F)CC2)c2ccccc2c1=O)c1cnccn1`, the Potency was greater than 57 µM.
With `O=C(c1cccc2ccccc12)N1CCN(c2ccccc2F)CC1`, the Potency is 26 µM.
The figure for `O=C(CN1C(=O)COc2ccccc21)NCCN1CCc2ccccc2C1` is greater than 57 µM; for `N#Cc1nc(COc2ccc(-c3ccccc3)cc2)oc1NCc1cccnc1` it is greater than 57 µM; for `CCOC(=O)c1sc(NC(=O)c2cc(S(=O)(=O)N3CCOCC3)ccc2C)nc1C` it is greater than 57 µM.
As to `O=C(CN1CCN(C(=O)c2cccc(F)c2)CC1)Nc1ccccc1F`, the Potency is greater than 57 µM.
In the case of `Cc1ccc2cccc(S(=O)(=O)N3CCN(c4ccccc4F)CC3)c2n1`, the Potency was 6.92 µM (active).
As for `COCC(C)n1c(SCc2ccc(C(=O)OC)o2)nc2ccccc2c1=O` (stereo not drawn), the Potency is greater than 57 µM.
Turning to `COC(=O)c1ccc2c(=O)n(CC3CCCO3)c(=S)[nH]c2c1` (stereo not drawn), the Potency is greater than 57 µM.
As to `COc1cc(OC)cc(C(=O)Nc2ncc3c(n2)CC(C)(C)CC3=O)c1`, the Potency is greater than 57 µM.
In the case of `Cc1ccccc1-n1c(SCC(=O)NCc2cccs2)nnc1-c1ccncc1`, the Potency was greater than 57 µM.
For `CC(C)(C)NC(=O)C(c1ccco1)N(Cc1ccc2c(c1)OCO2)C(=O)Cn1nnc2ccccc21` (stereo not drawn), the Potency is greater than 57 µM.
For the molecule `COc1ccc(CC(=O)n2nc(-c3cccnc3)nc2N)cc1`, the Potency is greater than 57 µM.

(Values after PubChem BioAssay AID361 (National Center for Advancing Translational Sciences (NCATS), 2006).)
